Measured values as given in PubChem BioAssay (NCATS).
Where “and” joins values, the source holds several entries; their conditions need not be identical. Equal values may be shown once. Records with an inconclusive call do not appear. Values without a mark were called inactive. Calls of active or inactive are those of the source. Calls come from the whole dose curve; as a rule, active = well fitted curve in the direction sought with a large enough effect; inconclusive = small, poorly fitted or top-dose-only effect, or another doubt; inactive = no such curve, though single readings can be large; an effect the other way counts as inactive or inconclusive.

Experiments:
KB-3-1 = assay: Cytotoxic Profiling of Annotated Libraries Using Quantitative High-Throughput Screening (AID 1296008); conditions: Five cell lines viability, CellTiter-Glo ATP luminescence, 48-72 h; max response: stronger effect = lower value; note: nearly all actives have a fitted effect of over 60% in size; note: potency is the fitted concentration of half-maximal effect
In short: (§1)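 Cytotoxicity was measured as CellTiter-Glo ATP luminescence, read after 10 min at room temperature. Compound treatment of the cells lasted 48 or 72 hr at 37 degrees Celsius in a qHTS format.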

NIH3T3 = assay: as above; conditions: Five cell lines viability, CellTiter-Glo ATP luminescence, 48-72 h; max response: stronger effect = lower value
In short: as §1

C33A = assay: Primary qHTS to identify gynecologic anti-cancer compounds using libraries of approved drugs and bioactive compounds (AID 1345084); conditions: Gynecologic cancer cell panel viability, ATPlite luminescence, 48 h; series mostly up to 57.5 µM; note: nearly all actives have a fitted effect of over 55% in size
In short: (§2)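 Cytotoxicity screen measuring ATP content by luciferase luminescence. Each compound is applied at five concentrations for 48 h at 37 C with 5% CO2.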

CASKI = assay: as above; conditions: Gynecologic cancer cell panel viability, ATPlite luminescence, 48 h; series mostly up to 57.5 µM
In short: as §2

Es-2 = assay: as above; conditions: Gynecologic cancer cell panel viability, ATPlite luminescence, 48 h; series mostly up to 57.5 µM
In short: as §2

HeLa = assay: as above; conditions: Gynecologic cancer cell panel viability, ATPlite luminescence, 48 h; series mostly up to 57.5 µM
In short: as §2

Hek293T = assay: as above; conditions: Gynecologic cancer cell panel viability, ATPlite luminescence, 48 h, control line for the selectivity index; series mostly up to 57.5 µM
In short: as §2

JEG-3 = assay: as above; conditions: Gynecologic cancer cell panel viability, ATPlite luminescence, 48 h; series mostly up to 57.5 µM
In short: as §2

OV90 = assay: as above; conditions: Gynecologic cancer cell panel viability, ATPlite luminescence, 48 h; series mostly up to 57.5 µM
In short: as §2

CAOV3 = assay: as above; conditions: Gynecologic cancer cell panel viability, ATPlite luminescence, 48 h; series mostly up to 57.5 µM
In short: as §2

PA-1 = assay: as above; conditions: Gynecologic cancer cell panel viability, ATPlite luminescence, 48 h; series mostly up to 57.5 µM
In short: as §2

SKOV3 = assay: as above; conditions: Gynecologic cancer cell panel viability, ATPlite luminescence, 48 h; series mostly up to 57.5 µM
In short: as §2
% is set by controls: 0 for no effect and ±100 for the full control effect.

O=C(O)c1ccccc1[O-].O=C(O)c1ccccc1[O-].[Zn+2]
max response (KB-3-1): -8.24%

CS(=O)(=O)NC(=O)CCC/C=C\C[C@H]1C(=O)C[C@@H](O)[C@@H]1/C=C/[C@H](O)COc1ccccc1
max response (KB-3-1): -12.3%

CC(=O)O[C@H]1CC[C@@]2(C)C(=CC[C@@H]3[C@@H]2CC[C@]2(C)C(c4cccnc4)=CC[C@@H]32)C1
max response (KB-3-1): 0.542%

CC1(S(=O)(=O)O)CC(=O)c2ccccc2C1=O (stereo not given)
max response (KB-3-1): 5.99%

NCCCC(=O)O
max response (KB-3-1): 2.75%

O=C(Nc1ccc(/C=C/c2ccc(NC(=O)c3cc(S(=O)(=O)O)c4cccnc4c3O)cc2S(=O)(=O)O)c(S(=O)(=O)O)c1)c1cc(S(=O)(=O)O)c2cccnc2c1O
max response (KB-3-1): 0.4%

C/C(=C(/CCO)SSCC1CCCO1)N(C=O)Cc1cnc(C)nc1N (stereo not given)
max response (KB-3-1): -15.4% and -10.3%

CCCCOC(=O)C(=O)Nc1cccc(-c2nn[nH]n2)c1
max response (KB-3-1): -17%

CCCCCCCCCC(=O)O
max response (KB-3-1): -12.8%

OC(CN1CCCCC1)c1cc(-c2ccccc2)on1 (stereo not given)
max response (KB-3-1): -12.7%

CC(=O)[C@@]1(O)CC[C@H]2[C@@H]3C=C(Cl)C4=CC(=O)CC[C@]4(C)[C@H]3CC[C@@]21C
max response (KB-3-1): -17.5%

CC(C)(S)C(=O)N[C@@H](CS)C(=O)O
max response (KB-3-1): -0.209% and -15.2%

CCCCCCCCCCCCCCCC(=O)O[C@@H]1CC(C)=C(/C=C/C(C)=C/C=C/C(C)=C/C=C/C=C(C)/C=C/C=C(C)/C=C/C2=C(C)C[C@@H](OC(=O)CCCCCCCCCCCCCCC)CC2(C)C)C(C)(C)C1
max response (KB-3-1): -27.5%

O=P(O)(O)C(Sc1ccc(Cl)cc1)P(=O)(O)O
max response (KB-3-1): 2.09%

COc1cc([C@@H]2c3cc4c(cc3C(O[C@@H]3O[C@@H]5COC(c6cccs6)O[C@H]5[C@H](O)[C@H]3O)C3COC(=O)[C@@H]32)OCO4)cc(OC)c1O (stereo not given in full)
Potency (KB-3-1): 3.66 µM (active)

c1cnc2cc3c(cc2n1)[C@@H]1CNC[C@H]3C1
max response (KB-3-1): -10.7%

CC1(C)C2CC[C@]3(C)[C@H](C(=O)C=C4[C@@H]5C[C@@](C)(C(=O)O)CC[C@]5(C)CC[C@]43C)[C@@]2(C)CC[C@@H]1O[C@H]1O[C@H](C(=O)O)[C@@H](O)[C@H](O)[C@H]1O[C@@H]1O[C@H](C(=O)O)[C@@H](O)[C@H](O)[C@H]1O (stereo not given in full)
max response (KB-3-1): -22.6%

O=C(Cn1c(=O)sc2ccc(Cl)cc21)N1CCN(CCO)CC1
max response (KB-3-1): 2.82%

CN(C(=O)CO)c1c(I)c(C(=O)NCC(O)CO)c(I)c(C(=O)NCC(O)CO)c1I (stereo not given)
max response (KB-3-1): 5.16%

CC(=O)OC[C@H]1O[C@@H](O[C@H]2[C@H](O)[C@@H](OC(=O)c3ccccc3C(=O)O)[C@H](O)O[C@@H]2COC(C)=O)[C@H](O)[C@@H](OC(=O)c2ccccc2C(=O)O)[C@@H]1O
max response (KB-3-1): -12.2%

O=C(O)c1cc2ccccc2c(Cc2c(O)c(C(=O)O)cc3ccccc23)c1O
max response (KB-3-1): -8.98%

CC(CN(C)C)CN1c2ccccc2S(=O)(=O)c2ccccc21 (stereo not given)
max response (KB-3-1): 23.6%

CCN(CC)c1ccc(C(=C2C=CC(=[N+](CC)CC)C=C2)c2ccccc2)cc1
Potency (KB-3-1): 1.3 µM (active)

CCCCCCCCCCCCCCCC(=O)OCCC1CCN(CCCN2c3ccccc3Sc3ccc(S(=O)(=O)N(C)C)cc32)CC1
max response (KB-3-1): -4.82%

CCCC(=O)O[C@]1(C(=O)COC(=O)CC)[C@@H](C)C[C@H]2[C@@H]3CCC4=CC(=O)C=C[C@]4(C)[C@@]3(F)[C@@H](O)C[C@@]21C
max response (KB-3-1): -7.8%

CCOC(=O)[C@H](CCc1ccccc1)N[C@H]1CCCN2CCC[C@@H](C(=O)O)N2C1=O
max response (KB-3-1): 1.33%

CN1CCN(C2=Nc3ccccc3Cc3ccccc32)CC1
max response (KB-3-1): 2.98%

CC(CN1c2ccccc2Sc2ccc(S(=O)(=O)N(C)C)cc21)N(C)C (stereo not given)
max response (KB-3-1): -2.65%

NCCC(=O)[N-][C@@H](Cc1cnc[nH]1)C(=O)O.[Zn]
max response (KB-3-1): -13.6%

Cc1ccc(NC(=O)N2CCN(c3nc(N)nc4sc(-c5cccnc5)nc34)CC2)cc1
max response (KB-3-1): -18.9%
Potency (NIH3T3): 2.91 µM (active)
Potency (C33A): inactive
Potency (CASKI): inactive
Potency (Es-2): inactive
Potency (HeLa): inactive
Potency (Hek293T): inactive
Potency (JEG-3): inactive
Potency (OV90): inactive

C=C1C(=O)O[C@@H]2C[C@]3(C)[C@@H](CCC(C)O)[C@@H]3C[C@H]12 (stereo not given in full)
outcome (KB-3-1): inactive
max response (NIH3T3): -15.1%
Potency (C33A): inactive
Potency (CAOV3): inactive
Potency (CASKI): inactive
Potency (Es-2): inactive
Potency (HeLa): inactive
Potency (Hek293T): inactive
Potency (JEG-3): inactive
Potency (OV90): inactive
Potency (PA-1): inactive

C=C1CC2C3CCC4=CC(=O)C=C[C@]4(C)[C@@]3(F)[C@@H](O)C[C@]2(C)[C@@]1(O)C(=O)COC(C)=O (stereo not given in full)
max response (KB-3-1): 3%

COC[C@H](c1ccc(C(F)(F)F)cc1)N1CCN(C2(C)CCN(C(=O)c3c(C)ncnc3C)CC2)C[C@H]1C
max response (KB-3-1): -20%

O=C(OCCO)c1ccccc1O
max response (KB-3-1): -5.64%

O=c1[nH]cnc2[nH]cc(CN3CCCCC3)c12
max response (KB-3-1): -7.83%

O=P(O)(O)OC(CO)CO
max response (KB-3-1): 1.53%

CCCC(CCC)C(N)=O
max response (KB-3-1): -11%

CO/N=C(\C(=O)N[C@@H]1C(=O)N2C(C(=O)OCOC(=O)C(C)(C)C)=C(/C=C\c3scnc3C)CS[C@H]12)c1csc(N)n1
max response (KB-3-1): -14.1%

C=C1C(=O)OC2C3=C(C)C(=O)CC3C(C)CC(O)C12 (stereo not given)
max response (KB-3-1): 9.21%
max response (NIH3T3): -16.4%
Potency (C33A): inactive
Potency (CAOV3): inactive
Potency (CASKI): inactive
Potency (Es-2): inactive
Potency (HeLa): inactive
Potency (Hek293T): inactive
Potency (JEG-3): inactive
Potency (OV90): inactive
Potency (PA-1): inactive
Potency (SKOV3): inactive

CC(=O)O[C@@H]1[C@H](O[C@@H]2O[C@@H](CO)[C@H](O)[C@H]2O)[C@@H](O[C@@H]2O[C@@H](C)[C@H](O[C@@H]3OC[C@@H](O)[C@H](O)[C@H]3O)[C@@H](O)[C@H]2O)[C@H](OC(=O)[C@]23CCC(C)(C)C[C@H]2C2=CCC4[C@@]5(C)CC[C@H](O[C@@H]6O[C@H](C(=O)O)[C@@H](O)[C@H](O)[C@H]6O[C@@H]6O[C@H](CO)[C@H](O)[C@H](O)[C@H]6O)[C@@](C)(C=O)C5CC[C@@]4(C)[C@]2(C)C[C@H]3O)O[C@@H]1C (stereo not given in full)
max response (KB-3-1): 8.09%
max response (NIH3T3): -0.852%
activity change, negative = cytotoxicity (C33A): -10.4% [at 6.55 µM]
activity change, negative = cytotoxicity (CAOV3): -10.3% [at 6.55 µM]
activity change, negative = cytotoxicity (CASKI): -9.38% [at 6.55 µM]
activity change, negative = cytotoxicity (HeLa): 10% [at 6.55 µM]
activity change, negative = cytotoxicity (JEG-3): 6.34% [at 6.55 µM]
activity change, negative = cytotoxicity (SKOV3): 8.44% [at 6.55 µM]

CCCOc1ccc2nc(NC(=O)OC)sc2c1
Potency (KB-3-1): 10.3 µM (active)

C=C[C@]1(C)C[C@H](O)[C@H]2C(=C)C(=O)O[C@@H]2[C@H]1C(=C)CO
outcome (KB-3-1): inactive
max response (NIH3T3): -30%
Potency (C33A): inactive
Potency (CAOV3): inactive
Potency (CASKI): inactive
Potency (Es-2): inactive
Potency (HeLa): inactive
Potency (Hek293T): inactive
Potency (JEG-3): inactive
Potency (OV90): inactive
Potency (PA-1): inactive
Potency (SKOV3): inactive

COc1ccc(CCNCC(O)COc2cccc(C)c2)cc1OC (stereo not given)
max response (KB-3-1): -6.7%

CCCCCCCCCCCCCCCC(=O)OC[C@H](O)[C@H]1OC(=O)C(O)=C1O
max response (KB-3-1): -14.1%

CO[C@H]1[C@@H](O)[C@H](N)[C@@H](O[C@H]2O[C@H]([C@H](C)N)CC[C@H]2N)[C@H](O)[C@@H]1N(C)C(=O)CN
max response (KB-3-1): -19.3%

O=C(CCCN1CCC(n2c(=S)[nH]c3ccccc32)CC1)c1ccc(F)cc1
max response (KB-3-1): 8.28%

CCOC(=O)COc1ccc2c(=O)cc(-c3ccccc3)oc2c1
max response (KB-3-1): -2% and -15.3%

CC(=O)OCC(=O)[C@@]1(O)[C@H](C)C[C@H]2[C@@H]3C[C@H](F)C4=CC(=O)C=C[C@]4(C)[C@H]3[C@@H](O)C[C@@]21C
max response (KB-3-1): 23.1%
